# Inconclusive results are not listed. Calls of active or inactive are those of the source. The call rests on the fitted dose curve; in most records, active means well fitted activation curve with a large enough effect in the signal ratio in the repeat runs (not every such curve was filed as active); inconclusive means weak or mixed curves; inactive means flat fitted curve, though single readings scatter; the % refers to the signal ratio.
# Experiment: qHTS assay to identify small molecule agonists of the hypoxia (HIF-1) signaling pathway (AID 1224846)
# Details: HRE-bla ME-180 cells, beta-lactamase ratio, 17 h; series mostly up to 76.8 µM
# Excerpt: U.S. Tox21 Program National Center for Advancing Translational Sciences [NCATS] NIH Chemical Genomics Center [NCGC] U.S. Environmental Protection Agency [EPA] National Institutes of Environmental Health Sciences [NIEHS] National Toxicology Program [NTP] U.S. Food and Drug Administration [FDA] Tox21 Assay Overview: Hypoxia-inducible factor-1 (HIF-1) is the major hypoxia-regulated transcription factor that controls cellular responses to low oxygen concentration. HIF-1 is composed of two subunits: hypoxia responsive HIF-1-alpha and constitutively expressed HIF-1-beta, which is also known as aryl hydrocarbon receptor nuclear translocator. During hypoxic conditions, HIF-1-alpha heterodimerizes with HIF-1-beta and translocates into the nucleus where the HIF-1 complex binds to the hypoxia-response element (HRE) and activates expression of target genes such as VEGF (vascular endothelial growth factor). The HIF-1 pathway is essential to normal growth and development, and is involved in the pathophysiology of cancer, inflammation, and ischemia. Using a beta-lactamase reporter-gene under control of the hypoxia response element, a cell-based assay [CellSensor(TM) HRE-bla ME-180 from Life Technologies, Carlsbad, CA] was used to measure hypoxia-induced signaling. Tox21 10K library compounds were measured for their ability to induce the reporter gene activity.
# Tox21 Assay Protocol Summary: HRE-bla ME-180 cells were dispensed at 2,000 cells per well in 6 uL of assay medium containing 0.5% dialyzed FBS into black wall/clear-bottom 1536-well plates using a Multidrop Combi (Thermo Scientific, Waltham, MA) dispenser. After the assay plates were incubated at 37C and 5% CO2 for 5 hrs, 23 nL of compounds dissolved in DMSO, positive controls or DMSO only was transferred to each well of the assay plate using a Pintool station (Kalypsys, San Diego, CA). The assay plates were incubated at 37C and 5% CO2 for 17 hrs. One uL of LiveBLAzerTM B/G FRET substrate (CCF4-AM) (Life Technologies) was added to each well using a Flying Reagent Dispenser (Aurora Discovery, San Diego, CA).
# On the % scale 0 is the no-effect control and ±100 the full control effect.
Structure (SMILES),outcome,activation
Cc1cc2c(OCC(CNC(C)(C)C)OC(=O)c3ccccc3)cccc2[nH]1 (stereo not given),inactive,–
CC(C)(O)c1ccc(CNC(=O)c2cccnc2Oc2ccc3nonc3c2)cc1,inactive,–
CC[N+](CC)(CCNC(=O)C(=O)NCC[N+](CC)(CC)Cc1ccccc1Cl)Cc1ccccc1Cl,inactive,–
O=C(/C=C/c1ccccc1)OCCc1ccccc1,inactive,–
CCOC(=O)c1ccc(O)c(O)c1,inactive,–
C=COCC(C)C,inactive,–
O=C(Cn1ccnc1[N+](=O)[O-])NCCO,inactive,–
CCCCCC#CC(=O)OC,inactive,–
CO[C@]1(NC(=O)CSC(F)F)C(=O)N2C(C(=O)O)=C(CSc3nnnn3CCO)CO[C@H]21,inactive,–
COc1cc(C(=O)NCCCCCC(=O)O)cc(OC)c1OC,inactive,–
O=C(OC(=O)c1ccccc1)c1ccccc1,inactive,–
Cc1cc(=O)c2c(O)c3c(O)cc(=O)c4c3c3c(cc(O)c1c23)C(C)(C)C=4O,–,-2.37% [at 15.8 µM] (inactive)
CCCCCCCCOc1ccc(C(=O)O)cc1,inactive,–
Nc1ncnc2c1ncn2[C@H]1CC[C@@H](CO)O1,inactive,–
C/C=C\C/C=C/CCCCCCCCOC(C)=O,inactive,–
CC(C)Nc1cccnc1N1CCN(C(=O)c2cc3cc(NS(C)(=O)=O)ccc3[nH]2)CC1,inactive,–
CCCC(=O)C(=O)O,inactive,–
CCC(OCCCOC)OC(C)=O (stereo not given),inactive,–
C=C/C(C)=C/C/C=C(\C)CCC=C(C)C,inactive,–
CN1C(C(=O)Nc2ccccn2)=C(O)c2sccc2S1(=O)=O,inactive,–

Structure (SMILES),outcome,activation
CCCCN1CCCC1C(=O)Nc1c(C)cc(C)cc1C (stereo not given),inactive,–
Nc1cccc2c1CN(C1CCC(=O)NC1=O)C2=O (stereo not given),inactive,–
CCOC(C)=O,inactive,–
COC(=O)C1=C(C)NC(C)=C(C(=O)O[C@@H]2CCCN(Cc3ccccc3)C2)[C@@H]1c1cccc([N+](=O)[O-])c1,inactive,–
Cc1ccc(CO)cc1,inactive,–
c1ccc2sc(SN(C3CCCCC3)C3CCCCC3)nc2c1,inactive,–
O=C(O)CCCCCCCCCCCBr,inactive,–
Nc1ccc(N=Nc2ccccc2)c(N)c1,inactive,–
CC/C=C1/OC(=O)c2ccccc21,inactive,–
C[C@]12CC[C@@H]3c4ccc(O)cc4CC[C@H]3[C@@H]1CC[C@@H]2OC(=O)CCC1CCCC1,inactive,–
O=C(/C=C/c1ccc(O)c(O)c1)O[C@@H]1C[C@@](OC(=O)/C=C/c2ccc(O)c(O)c2)(C(=O)O)C[C@@H](O)[C@@H]1O,inactive,–
O=C(O)C[C@H](NC(=O)OCc1ccccc1)C(=O)O,inactive,–
CCC(C)COC(C)=O (stereo not given),inactive,–
CC1=Nc2ccc3ccccc3c2C1(C)C,inactive,–
COC(=O)CCS,inactive,–
CCCCCC[C@@H](O)C/C=C\CCCCCCCC(=O)O,inactive,–
Brc1cc(Br)c(Oc2cc(Br)c(Br)cc2Br)cc1Br,inactive,–
Cc1cccc(O)c1N,inactive,–
CC(=O)N/N=C/c1ccc([N+](=O)[O-])o1,inactive,–
NC1[C@H]2CN(c3nc4c(cc3F)c(=O)c(C(=O)O)cn4-c3ccc(F)cc3F)C[C@@H]12 (stereo not given in full),inactive,–

# From PubChem BioAssay (Tox21)
